These results are taken from PubChem BioAssay AID2669 (National Center for Advancing Translational Sciences (NCATS), 2010).

Each structure is given as a SMILES string. Values joined by “and” are separate entries in the source; they are usually repeats but may differ in a detail not shown here. Identical values can stand only once. Results filed as inconclusive are left out. Values without a mark were called inactive. Active and inactive are the calls of the source. The call rests on the fitted dose curve; in most records, active means well fitted inhibition curve with a large enough effect; inconclusive means small, poorly fitted or top-dose-only effect, or effect the other way; inactive means flat fitted curve, though single readings scatter.

This test can be described thus: qHTS Assay Multiplex Screening to Identify Dual Action Probes in a Cell Model of Huntington: Cytoprotection (Protease relase). As to conditions: PC12 HttQ103 cells, Cytotox-Glo protease release, 40 h; series mostly up to 46.1 µM; activity change, negative = inhibition: at the top concentration. A digest of the protocol: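 Inducible PC12 line expressing HTT exon 1 (Q103)-GFP, induced with 100 nM tebufenozide (final) and treated with compounds. Cytoprotection read as released protease activity by Cytotox-Glo luminescence.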
A general note: Quantitative high-throughput screening tests each substance at several concentrations.
`Cc1noc(C)c1COC(=O)Cc1ccc(Cl)cc1`: the “activity change, negative = inhibition” value is 3.72%. Turning to `CN(C)CCCSc1ccccc1NC(=O)/C=C\c1ccccc1`, the Potency is 6.31 µM (active). In the case of `NC(=O)C1CCN(CCC(=O)Nc2ccc(Br)cc2)CC1`, the “activity change, negative = inhibition” value was -9%.

`N#Cc1c(C(F)(F)F)cc(-c2cccc(Cl)c2)[nH]c1=O`: the Potency was 2.51 µM (active). The same measure, in the same setting: as for `Cn1nnnc1Sc1ncnc2scc(-c3ccc(C#N)cc3)c12`, the figure is 8.91 µM (active).

With `Cn1nnnc1Sc1ncnc2scc(-c3ccc4c(=O)ccoc4c3)c12`, the Potency was 7.94 µM (active). On the same count and under the same terms, under `COc1ccccc1-c1nnc(Sc2nc([N+](=O)[O-])nn2C)o1` stands 12.6 µM (active); under `Cn1nnnc1Sc1ncnc2scc(-c3ccc(S(C)(=O)=O)cc3)c12`, 11.2 µM (active); under `COc1ccc(NC(=O)c2sc(SC)nc2N)cc1`, 4.47 µM (active).

`N#Cc1c(C(F)(F)F)cc(-c2ccc(Cl)cc2)[nH]c1=O`: the Potency was 4.47 µM (active).

As for `COc1cc(-c2nc(S(=O)(=O)c3ccc(C)cc3)c(N(C)C)o2)cc(OC)c1OC`, the “activity change, negative = inhibition” value is 23.5%. Same read-out and setting: as for `CCC(=O)O[C@]1(C(=O)CCl)[C@@H](C)C[C@H]2[C@@H]3CCC4=CC(=O)C=C[C@]4(C)[C@@]3(F)[C@@H](O)C[C@@]21C`, the figure is 2.63%. In the case of `O=C1Cc2c([nH]c3ccc(Br)cc23)-c2ccccc2N1`, the Potency is 2.24 µM (active) and 3.55 µM (active). The same measure, in the same setting: as for `Cn1nnnc1Sc1ncnc2scc(-c3ccccc3Cl)c12`, the figure is 15.8 µM (active); as for `Cn1nnnc1Sc1ncnc2scc(-c3ccc(-c4ccccc4)cc3)c12`, 10 µM (active). Take `Cn1nnnc1Sc1ncnc2scc(-c3cccc(F)c3)c12`: the Potency is 11.2 µM (active).

For the compound `Cn1nnnc1Sc1ncnc2scc(-c3ccccc3Br)c12`, the Potency was 14.1 µM (active). Same read-out and setting: under `Cn1nnnc1Sc1ncnc2scc(-c3cccc(C(F)(F)F)c3)c12` stands 14.1 µM (active). On the same count and under the same terms, as for `Cn1nnnc1Sc1ncnc2scc(-c3cccc(Cl)c3)c12`, the figure is 11.2 µM (active); as for `COc1cccc(C(=O)Nc2ccc(F)c(F)c2F)c1`, 7.08 µM (active).

On to `Cn1nnnc1Sc1ncnc2scc(I)c12`, for which the Potency is 11.2 µM (active). Turning to `CCOC(=O)c1sc2nc(N3CCOCC3)c3c(c2c1N)CCN(C)C3`, the “activity change, negative = inhibition” value was 8.6%. For `Cn1nnnc1Sc1ncnc2scc(-c3ccccc3)c12`, the Potency was 2.82 µM (active) and 7.94 µM (active).
